MITF act = MITF TRPM1 promoter activation in melanoma cells; AID 588334; hit rate 0.75% among 300,000; SK-MEL-5 TRPM1-promoter luciferase, 24 h; % of positive control, neutral wells = 0; activation, % at 12.5 µM;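 active = mean activation of at least 80% with every replicate also reaching 80%; inconclusive = mean reaches 80% but some replicate falls short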;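 note: 0% = neutral control wells and 100% = parthenolide positive control wells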
Vif inh = HIV Vif inhibition | hit rate 0.35% among 340,000 | HEK293T cells, Vif self-association by quenched fluorescence, imaging, 24 h | inhibition, % at 7.49 µM | AID 602346; in the data active = inhibition above about 50%, passing the limit was not always enough; inconclusive = no clear call, values can overlap the other calls; inactive = below about 31%
PfHsp90 set2 = growth inhibition of yeast expressing Plasmodium Hsp90. hit rate 0.32% among 310,000. AID 504621. inhibition, % at 9.4 µM. S. cerevisiae expressing PfHsp90, BacTiter-Glo ATP, 48 h; yeast lacking PDR1 and PDR3 efflux regulators;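 active = every replicate shows inhibition above about 80%, whatever the replicate mean, limit read from the data; inconclusive = mean inhibition reaches the set limit but some replicate falls short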;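 note: 0% = DMSO neutral controls and 100% = 20 µM radicicol positive controls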
Glyco luc inh = N-linked glycosylation inhibition; reporter increase, % at 12.5 µM; D54 ERlucT glycosylation luciferase reporter, 24 h; percent of 100 nM tunicamycin response; hit rate 0.23% among 360,000;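 active = mean luciferase reporter signal, scaled so untreated is 0 and the glycosylation-blocking control 100, at or above a set limit in every replicate; inconclusive = mean reaches the limit but not every replicate does; inactive = mean below the limit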;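 note: luciferase carries N-glycosylation sites so blocking glycosylation raises the light; 0% = median of neutral control wells and 100% = median of 100 nM tunicamycin wells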
esBAF inh = SWI/SNF esBAF complex inhibition. mouse ES cells, Bmi1-luciferase knock-in reporter, 24 h; 100% = twice the neutral-well signal. reporter increase, % at 12.5 µM. hit rate 2% among 350,000. AID 602393; in the data active = activation above about 40%; inconclusive = no clear call, values can overlap the other calls;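 note: 0% = median of the plate's neutral control wells and 100% = double that signal; a rise in the Bmi1 reporter signal indicates esBAF inhibition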
Wnt act = activators of Wnt/beta-catenin signaling | AID 743398 | Wnt/beta-catenin reporter cell assay, activator, plate reader | hit rate 1.2% among 300,000 | activation, % at 9.35 µM; in the data active = activation above about 30%, passing the limit was not always enough; inconclusive = no clear call, values can overlap the other calls;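 note: 0% = neutral control wells and 100% = positive control wells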
An asterisk follows results filed as active. Compounds with a hit are over-represented: about 3% of the library has one in this group of screens.

What do the screens show for `Cc1cc(NC(C)c2ccccc2)n2ncc(-c3ccccc3)c2n1` (stereo unspecified)?
MITF act: 122*; Vif inh: 2; PfHsp90 set2: -29; Glyco luc inh: -13; esBAF inh: 59*; Wnt act: 27

What do the screens show for `Cc1cc(Cl)ccc1OCC(=O)NCc1ccncc1`?
MITF act: 18; Vif inh: -4; PfHsp90 set2: 0; Glyco luc inh: 1; esBAF inh: 62*

How did Nc1cccc(Oc2c(F)c(F)c(Oc3cccc(N)c3)c(F)c2F)c1 do in these assays?
Vif inh: 10; PfHsp90 set2: 85*; Glyco luc inh: -3; Wnt act: 2

What do the screens show for `O=C(O)C[C@@H]1C[C@H]2c3cc(NC(=O)CC4CC4)ccc3O[C@H]2[C@H](CO)O1`?
esBAF inh: 2

What do the screens show for `Cc1csc(NC(=O)c2ccc(OCC3CCCO3)cc2)n1` (stereo unspecified)?
MITF act: 17; Vif inh: -6; PfHsp90 set2: -9; Glyco luc inh: -13; esBAF inh: -22; Wnt act: 6

How did COc1ccc(NC(=O)CNC(=O)c2nn(-c3ccc(OC)cc3OC)c(=O)c3ccccc23)c(OC)c1 do in these assays?
MITF act: 4; Vif inh: 0; PfHsp90 set2: 9; Glyco luc inh: -1; esBAF inh: 2; Wnt act: 1

What do the screens show for `COCc1ccc(-c2c(-c3ccccc3OC)sc3cc4c(cc23)OCO4)cc1`?
MITF act: -10; PfHsp90 set2: -15; Glyco luc inh: -4; esBAF inh: -6; Wnt act: -3

Results for Cc1nn(-c2ccccc2)c(C)c1C(=O)Oc1ccccc1 ?
MITF act: inconclusive; Vif inh: -4; PfHsp90 set2: 6; Glyco luc inh: 0; esBAF inh: 62*; Wnt act: 14

Results for O=C(N=Nc1c(O)[nH]c2ccccc12)c1ccc(CN2CCOCC2)cc1 ?
MITF act: 4; Vif inh: -4; PfHsp90 set2: 2; Glyco luc inh: -1; esBAF inh: 13; Wnt act: -3

How did O=C(Nc1cccnc1Cl)c1ccc2c(Cl)c3c(nc2c1)CCC3 do in these assays?
MITF act: 44; Vif inh: -6; PfHsp90 set2: 10; Glyco luc inh: -19; Wnt act: inconclusive

How did COc1cccc(OCc2cc(/C=N/Nc3ccc(C(=O)O)cc3)ccc2OC)c1 do in these assays?
MITF act: -4; Vif inh: 2; PfHsp90 set2: 6; Glyco luc inh: -6; esBAF inh: 59*; Wnt act: 2

Results for Cc1nc(-c2ccccc2Cl)sc1C(=O)/C=C/N(C)C ?
MITF act: 57; Vif inh: -4; PfHsp90 set2: 12; Glyco luc inh: -2; esBAF inh: 59*; Wnt act: 7

What do the screens show for `Cc1cccc(C)c1NC(=O)CN1CCN(C(=O)CNC(=O)Cc2cccc3ccccc23)CC1`?
Vif inh: 2; Glyco luc inh: -1; esBAF inh: 2; Wnt act: -2

What do the screens show for `N#C/C(=C\c1ccc(OC(=O)c2cccs2)cc1)c1nc2ccccc2[nH]1`?
MITF act: 58; Vif inh: -1; PfHsp90 set2: -6; Glyco luc inh: 9; Wnt act: 35*

What do the screens show for `COc1cccc(/C=N/NC(=O)c2cccs2)c1`?
Vif inh: -11; PfHsp90 set2: 9; Glyco luc inh: -1; esBAF inh: 25; Wnt act: 40*

Results for COc1cccc(CNc2ccc(F)c(Cl)c2)c1O ?
MITF act: 88*; Vif inh: 3; Glyco luc inh: -3; esBAF inh: 25

How did C=CCN1N=C(/C=C/c2ccc(C)cc2)CCC1=O do in these assays?
MITF act: 53; Vif inh: 15; PfHsp90 set2: 14; Glyco luc inh: 2; esBAF inh: 56*; Wnt act: 6

Results for Cc1nn(-c2ccc(C(=O)O)cc2)c(N)c1-c1ccccc1 ?
MITF act: 59; Vif inh: 9; PfHsp90 set2: 20; Glyco luc inh: -2; esBAF inh: 61*; Wnt act: 20

What do the screens show for `COc1ccc(-n2nc(C(=O)NCC(=O)NCc3ccc(F)cc3)c3ccccc3c2=O)cc1OC`?
MITF act: -5; Vif inh: 27; PfHsp90 set2: -26; Glyco luc inh: -9; esBAF inh: 3; Wnt act: -1

What do the screens show for `O=C1CCc2cc(S(=O)(=O)N3CCN(c4cccc(Cl)c4)CC3)ccc2N1`?
MITF act: 0; Vif inh: 12; Glyco luc inh: 3; esBAF inh: -8

How did Cc1ccc(NC(=O)CS(=O)c2ccccc2N)c(C)c1 (stereo unspecified) do in these assays?
MITF act: 14; Vif inh: 10; PfHsp90 set2: 9; Glyco luc inh: 2; esBAF inh: 50*; Wnt act: -3

How did Cc1ccc(Nc2nc(N)nc(CSC(=S)N3CCOCC3)n2)cc1 do in these assays?
Vif inh: -6; PfHsp90 set2: -15; Glyco luc inh: 2; esBAF inh: -12

How did COc1ccc2c(c1)c(=O)oc1cc(OCC(=O)NCC3CCC(C(=O)O)CC3)ccc12 (stereo unspecified) do in these assays?
MITF act: 13; Vif inh: 55*; PfHsp90 set2: 8; Glyco luc inh: -1; esBAF inh: 3; Wnt act: 0

What do the screens show for `CC(c1ccco1)N(C(=O)COc1ccc(Cl)cc1Cl)c1ccccn1` (stereo unspecified)?
MITF act: 105*; Vif inh: -2; PfHsp90 set2: 0; Glyco luc inh: -13; esBAF inh: 27; Wnt act: 18

What do the screens show for `COC1CCN(C(=O)c2ccc3oc(C(C)C)nc3c2)CC1`?
MITF act: 10; Vif inh: 3; PfHsp90 set2: 28; Glyco luc inh: 1; esBAF inh: 8; Wnt act: 2

Results for CCOc1ccc2c(c1)C(=NNC(=O)c1ccncc1)c1cc(OCC)ccc1-2 ?
MITF act: 3; Vif inh: -5; PfHsp90 set2: -33; Glyco luc inh: 21; esBAF inh: 54*; Wnt act: 49*

What do the screens show for `O=c1[nH]c2ccc(Br)cc2o1`?
MITF act: -9; Vif inh: inconclusive; PfHsp90 set2: 13; Glyco luc inh: 0; esBAF inh: 4; Wnt act: 1

How did COc1ccc(C(C)=O)cc1OCc1ccccc1 do in these assays?
Vif inh: 5; Glyco luc inh: 0; esBAF inh: 0; Wnt act: 0

How did O=[S@]1Oc2ccccc2-c2ccccc21 do in these assays?
Vif inh: 43; PfHsp90 set2: 110*; Glyco luc inh: 3; Wnt act: 2

How did Cc1ccc(C(=O)Nc2ccnc(-c3cccnc3)n2)cc1 do in these assays?
MITF act: 33; Vif inh: -12; PfHsp90 set2: 10; Glyco luc inh: 3; Wnt act: 0
